# Many of the other results were omitted from the sample, so hits are more common in it than they were.
# NS1 inh – qHTS Assay for Inhibitors of Influenza NS1 Protein Function; hit rate 0.4% among 270,000; Potency, µM (doses to about 46.1 µM), without a hit: top-dose activity, positive = more growth; calls by dose curve; also: potency is read from the fitted curve at half-maximal effect; actives are rising curves; nearly all actives have a fitted effect of over 50% in size
#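 In this qHTS, NS1 from influenza A is expressed in budding yeast, where it slows growth. Cells are switched from glucose to 2% galactose medium (pH 6.0, -URA), treated with compound, and growth recovery is read at OD600.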
# Shiga inhibitor – A qHTS for Small Molecule Inhibitors of Shiga Toxin; hit rate 9.2% among 290,000; Vero cells, Shiga toxin protein synthesis inhibition reporter; inhibition, % at 38.7 µM; in the data active = inhibition mostly above about 28%, no sharp cut-off; inactive = mostly below about 43%; also: 0% is about no effect
# CHX counter – Cycloheximide Counterscreen for Small Molecule Inhibitors of Shiga Toxin | cell reporter, cycloheximide protein synthesis inhibition counterscreen | max response, % | hit rate 12% among 300,000; in the data active = max response mostly above about 13%, no sharp cut-off; inactive = mostly below about 14%; also: read at 38.3 µM for the half of the compounds with a filed dose; 0% is about no effect
# AmpC detergent – qHTS Inhibitors of AmpC Beta-Lactamase (assay with detergent); P00811; AmpC hydrolysis of nitrocefin, absorbance 480 nm, 0.01% Triton; Potency, µM (series often up to 114 µM), for the others: top-dose activity change, negative = inhibition, actives largely listed as inhibitors; hit rate 0.041% among 370,000; AID 485294, 2010;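 also: potency is read from the fitted curve at half-maximal effect; 0% = no-compound wells and -100% = no-enzyme wells; nearly all actives have a fitted effect of over 25% in size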
# Target sequence (P00811 whole entry, looked up): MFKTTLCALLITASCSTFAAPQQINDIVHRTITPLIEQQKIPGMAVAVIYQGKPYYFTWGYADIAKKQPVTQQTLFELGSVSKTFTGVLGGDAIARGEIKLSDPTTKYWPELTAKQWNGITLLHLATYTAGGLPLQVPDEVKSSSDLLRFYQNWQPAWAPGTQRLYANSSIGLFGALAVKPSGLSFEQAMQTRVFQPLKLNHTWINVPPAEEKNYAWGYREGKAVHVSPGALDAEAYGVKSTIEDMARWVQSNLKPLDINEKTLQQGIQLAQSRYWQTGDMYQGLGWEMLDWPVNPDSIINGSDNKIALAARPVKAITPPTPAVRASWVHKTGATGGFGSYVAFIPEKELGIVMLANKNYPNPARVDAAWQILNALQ
#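 20 mM phosphate pH 7.0 + 0.01% (detergent screen) or 0.0001% Triton X-100; 5.3 nM AmpC reagent; cpd preinc 15 min RT; nitrocefin (800 uM stock) to start; A480 q20 s × 4 min; Activity was normalised to no-enzyme and no-compound control wells.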
# AmpC no deterg – qHTS Inhibitors of AmpC Beta-Lactamase (assay without detergent); P00811; AmpC nitrocefin hydrolysis, absorbance 480 nm, 0.0001% Triton; Potency, µM (highest dose often 57.1 µM), for inactives: at the top dose activity change, negative = inhibition, usual class: inhibitors; hit rate 0.52% among 330,000; AID 485341, 2010;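 also: potency is read from the fitted curve at half-maximal effect; plate controls were no compound for no effect and no enzyme for full effect; nearly all actives have a fitted effect of over 20% in size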
#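 20 mM phosphate pH 7.0 + 0.01% (detergent screen) or 0.0001% Triton X-100; 5.3 nM AmpC reagent; cpd preinc 15 min RT; nitrocefin (800 uM stock) to start; A480 q20 s × 4 min; Activity was normalised to no-enzyme and no-compound control wells.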
# Numbers without * were called inactive; ? = inconclusive; . = not tested or not shown; [ ] = another dose, or the depositor's remark. Unless noted, calls follow the shape of the dose curve; as a rule, active = well fitted curve in the direction sought with a large enough effect; inconclusive = small, poorly fitted or top-dose-only effect, or another doubt; inactive = no such curve, though single readings can be large; an effect the other way counts as inactive or inconclusive.
SMILES,NS1 inh,Shiga inhibitor,CHX counter,AmpC detergent,AmpC no deterg
CCOC(=O)Cc1csc(N/N=C/c2cccc([N+](=O)[O-])c2)n1,-11%,-5,16,6%,-10%
CCOC(=O)C(C)Sc1nnc(-c2c[nH]c3ccccc23)n1C (stereo unspecified),-20%,10,11,-8%,0%
O=C(N/N=C/c1ccc(-c2cccc(C(F)(F)F)c2)o1)c1ccccc1Br,7%,74*,11*,-4%,-57%
Cc1cccc(NC(=O)c2sc3nc4c(cc3c2N)CN(C(C)C)CC4)c1,.,.,.,0%,.
CC1CN(c2ccccc2)CCN1C(=O)c1cc(COc2c(F)cccc2F)on1 (stereo unspecified),16%,38,-2,-11%,-39%
O=C(NCc1nc2ccccc2[nH]1)c1cccs1,1%,14,23*,?,-10%
CC1CCCCN1C(=O)CSc1nc(-c2ccccc2)cn1N (stereo unspecified),.,46*,25*,-14%,7%
Cc1cccc(O)c1,.,-3,-5,.,.
CSCc1c(C(=O)Nc2ccc3c(c2)OCO3)oc2ccccc12,-8%,60*,19*,-1%,-53%
O=C(Nc1ccc(Br)cn1)c1ccc(Br)s1,-4%,108*,62*,3%,-28%
CCn1c(=O)n(-c2ccc(F)c(Cl)c2)c(=O)c2sc3ccccc3c21,.,.,.,-1%,.
S=C(c1ccc(-c2cccc(Cl)c2)o1)N1CCOCC1,-15%,188*,43*,13%,-22%
COc1ccc(CC(=O)n2[nH]c(=O)ccc2=O)cc1OC,5%,41*,15,?,-21%
CCCn1c(=O)c(C(=O)Nc2ccccc2C)c(O)c2ccccc21,-12%,.,14*,?,-19%
Cc1cccnc1NC(=O)c1ccc(OCC2CCCO2)cc1 (stereo unspecified),.,.,.,-9%,-8%
COC(=O)c1ccc(N/C=C\C(=O)c2ccc3c(c2)OCO3)cc1,-3%,57*,18*,1%,4%
Cn1c(=O)c2[nH]c(CCC(=O)O)nc2n(C)c1=O,8%,.,.,.,.
CCc1nc(SCc2ccc(Cl)cc2)n[nH]1,-5%,41*,33*,?,-7%[2.29 µM]
O=C(COc1ccc(Cl)cc1)NNC(=O)c1ccccn1,-8%,-5,1,-14%,-18%
Cc1ccc2nc(-c3ccc(Cl)c(NC(=O)COc4ccc(C(C)C)cc4)c3)oc2c1,.,.,.,0%,.
COc1cc(C(=O)Nc2ccccc2-c2nc(-c3ccccc3)no2)cc(OC)c1OC,.,20,-4,30%,.
Brc1ccc(Nc2nc3ccccc3n3nnnc23)cc1,-6%,100,65*,4%,-16%
O=C(Nc1ccc(F)cc1F)c1csc(-c2ccncc2)n1,-1%,15,27*,-1%,-9%
Cc1ccc(/C=C(\C#N)C(=O)NCc2ccco2)o1,.,66*,43*,-1%,-2%
COc1ccc(/C=N\NC(=O)C2CCCC2)cc1Br,-1%,-21,-3,4%,-3%
SMILES,NS1 inh,Shiga inhibitor,CHX counter,AmpC detergent,AmpC no deterg
O=C(O)c1ccc(N/N=C/C=C/c2ccccc2)cc1,-108%,55*,42*,1%,-32%
C/C=C/C=N/Nc1nc(C)cc(=O)[nH]1,.,24,-1,0%,-13%
COc1ccc(OCC(=O)Nc2cccc(NC(=O)c3ccco3)c2)cc1,-1%,30,15,0%,-34%
CCC1CN(C(=O)Nc2ccc(C(=O)O)cc2)c2cc(Cl)ccc2O1 (stereo unspecified),.,.,.,0%,.
Cc1ccc(S(=O)(=O)N2CCC3(CC2)OCCO3)s1,0%,13,-2,2%,265%
Cc1ccc2[nH]c3c(NCCN4CCOCC4)ncnc3c2c1,4%,53*,14*,0%,-23%
CC(C)=CCc1c(O)c(CC=C(C)C)c2c(c1O)C(=O)CC(c1ccc(O)cc1)O2 (stereo unspecified),-3%,17,2,14%,14µM*
COCC1CCN(C(=O)CCc2nnc(C3(c4ccc(Cl)cc4)CCC3)o2)CC1,-7%,33,15*,-8%,163%
COc1ccc(NC(=O)c2csc3c2CCCCC3)c(OC)c1,.,44,16*,3%,-28%
COc1cccc(NC(=O)c2oc3ccccc3c2NC(=O)c2cc3ccccc3o2)c1,.,.,.,9%,.
COCCCNC(=O)c1ccc(Cn2c(=O)c3ccccc3n(Cc3ccccc3C#N)c2=O)cc1,5%,-15,-2,4%,149%
CCCc1cc(=O)oc2c(C)c(OCC(=O)NC3CCN(Cc4ccccc4)CC3)ccc12,-8%,-14,7,3%,-4%
COc1ccccc1-c1nnc(SCc2nc3ccccc3s2)n1C,3%,26,16,-4%,-19%
COc1ccc(N)c2c1C(=O)c1ccccc1C2=O,-32%,60*,51*,?,-20%
Nc1ccc(O)c2c1C(=O)c1ccccc1C2=O,3%,36*,22*,0%,-12%
COc1cccc(C(=O)NN2C(=S)N(c3ccccc3)C(=O)C2CC(N)=O)c1 (stereo unspecified),3%,50*,43*,-8%,4%
CCn1c(SCC(=O)c2ccc(C)cc2)nnc1-c1ccncc1,-2%,17,17,?,43%
CCN(CC)S(=O)(=O)c1cccc(C(=O)N[C@H](C(=O)Nc2nc3ccc(F)cc3s2)C(C)C)c1,1%,104*,40*,?,-3%
CCCCn1c(SCC(=O)Nc2cc(C)on2)nnc1-c1cccs1,0%,-5,1,-6%,-11%
O=C(NCc1ccc2c(c1)OCO2)c1ccc2c(c1)N(Cc1c(F)cccc1Cl)C(=O)c1ccccc1S2,.,3,1,0%,.
Cc1cc(NS(=O)(=O)c2ccc(N3C(=O)C4C5C=CC(C5)C4C3=O)cc2)nc(C)n1 (stereo unspecified),9%,16,14*,?,-46%
CCn1c(=O)c(C(=O)Nc2ccc(C)cc2)c(O)c2ccccc21,20%,43,9,-1%,-21%
COc1ccc(CC(=O)NNC(=O)c2ccccn2)cc1,-2%,64,12*,-14%,-7%

# High-throughput results as filed in PubChem BioAssay.
